NCF1 inh = blocks human p47phox regulatory protein of NADPH oxidases. P14598. p47phox/p22phox peptide binding, fluorescence polarization, 2 h. inhibition, % at 24.7 µM. 220,000 compounds, 0.53% hits;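 active = inhibition above about 30%, limit read from the data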;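 also: 0% = p47phox with labelled peptide and 100% = labelled peptide alone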
m-calpain inh = inhibitors of pig calpain II | purified calpain II, fluorogenic peptide substrate, 30 min | inhibition, % at 16 µM | 220,000 compounds, 0.37% hits;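 active = inhibition above about 50%, limit read from the data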
Mcl1 Bid PPI = disrupts binding of human Mcl-1 to Bid peptide. TR-FRET Mcl-1/Bid-Dy647 peptide binding, 1536-well. inhibition, % at 21.7 µM. 220,000 compounds, 0.97% hits;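 active = compounds that cut the binding signal by more than half at the single screening dose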;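 also: His-tagged Mcl-1 with europium anti-His antibody binding Bid BH3 peptide; 0% = Mcl-1 plus peptide wells and 100% = peptide-only wells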
Target sequence (Q07820 whole entry, looked up): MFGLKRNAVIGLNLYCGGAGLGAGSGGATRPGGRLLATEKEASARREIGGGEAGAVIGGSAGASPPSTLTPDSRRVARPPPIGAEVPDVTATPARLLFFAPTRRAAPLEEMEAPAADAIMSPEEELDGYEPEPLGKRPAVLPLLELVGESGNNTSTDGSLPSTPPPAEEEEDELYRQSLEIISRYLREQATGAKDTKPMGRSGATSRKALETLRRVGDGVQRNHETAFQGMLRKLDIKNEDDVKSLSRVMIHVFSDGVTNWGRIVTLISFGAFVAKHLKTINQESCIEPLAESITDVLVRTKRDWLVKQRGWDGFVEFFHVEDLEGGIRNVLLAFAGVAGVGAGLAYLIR
Mcl-1 Bim block = human Bim-Mcl-1 interaction inhibition; AID 1009; Q07820; 190,000 compounds, 0.1% hits; inhibition, % at 10 µM; Bead-based flow cytometry, Bim peptide-Mcl-1 binding; in the data active = inhibition above about 40%;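 also: 0% = no compound tracer wells and 100% = peptide blocker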
14-3-3 Bad inh = disrupts binding of bovine 14-3-3 zeta to phospho-Bad peptide; P63103; TR-FRET 14-3-3zeta/Dy647-pBad peptide displacement, 1 h; inhibition, % at 21.7 µM; 220,000 compounds, 0.71% hits;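 active = inhibition above about 70%, limit read from the data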;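 also: 0% = full 14-3-3 plus peptide FRET controls and 100% = background without 14-3-3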
Target sequence (P63103 whole entry, looked up): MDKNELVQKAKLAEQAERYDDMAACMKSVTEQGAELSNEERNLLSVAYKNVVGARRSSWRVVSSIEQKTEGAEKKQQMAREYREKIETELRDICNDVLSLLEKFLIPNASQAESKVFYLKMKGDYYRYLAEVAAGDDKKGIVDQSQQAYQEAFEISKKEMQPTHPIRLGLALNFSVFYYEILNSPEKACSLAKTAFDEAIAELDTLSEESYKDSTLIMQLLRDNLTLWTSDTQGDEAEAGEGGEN
Mcl1-Noxa inh = disrupts binding of human Mcl-1 to Noxa peptide; Q07820; AID 1022; inhibition, % at 21.7 µM; 220,000 compounds, 1.5% hits; TR-FRET Mcl-1/Noxa peptide binding, 2 h;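 active = compounds that cut the protein-peptide binding signal by more than 50% relative to plate controls in a single-dose test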;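 also: His-tagged Mcl-1 with rhodamine Noxa BH3 peptide and terbium anti-His antibody; 0% = Mcl-1 plus Noxa peptide wells and 100% = peptide-only wells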
Starred values were filed as active, the others as inactive; x = no result given; [ ] = dose if it differs, or a comment. Compounds with a hit are over-represented: about 3.4% of the library has one in this group of screens.

SMILES	NCF1 inh	m-calpain inh	Mcl1 Bid PPI	Mcl-1 Bim block	14-3-3 Bad inh	Mcl1-Noxa inh
Cc1ccc(NC(=O)c2cc(N3C(=O)C=CC3=O)ccc2N2CCOCC2)cc1Cl	11.5	-53.5	11.0	-19.0	-27.3	56.4*
S=C(Nc1ccc(N2CCOCC2)cc1)Nc1ccc2snnc2c1	-2.2	8.0	-63.8	0.0	-23.2	21.3
Oc1c(N=Nc2ccccn2)ccc2ccccc12	62.4*	17.4	-80.2	7.0	-15.3	x
Cc1cc(C)nc(/N=C(\N)Nc2ccc(S(=O)(=O)Nc3nccc(C)n3)cc2)n1	0.0	-14.6	12.6	0.0	-5.2	17.2
CC(=O)NC1(C(F)(F)F)C(=O)Nc2c1c(=O)[nH]c(=O)n2CC(C)C (stereo unspecified)	3.5	-29.6	-12.4	2.0	-1.6	-0.4
Cc1nc2ccccc2n1CC(=O)NC1CCCC1	-4.8	5.8	-7.9	-2.0	71.0*	16.2
CCN(CC)CCN(C(=O)c1ccc(CN2CCCCC2)o1)C(C(=O)NC1CCCCC1)c1ccc(F)cc1 (stereo unspecified)	-32.2	-10.9	-19.8	-2.0	-6.0	-16.1
O=C(C1CCN(Cc2cccs2)CC1)N1CCN(Cc2ccc3c(c2)OCO3)CC1	0.7	-23.2	3.0	-8.0	10.4	19.6
CC(C)(CO)NC(=O)C(c1ccccc1)c1ccccc1	-5.9	-6.0	-5.0	-2.0	0.5	-5.5
COc1cc(NS(=O)(=O)c2ccc(C)cc2)ccc1-n1cnnn1	52.6*	-4.8	-9.3	-4.0	14.2	-4.1
CCOC(=O)N1CCN(c2nc(C)c3c(n2)CCCC3=O)CC1	-3.7	9.7	70.8*	0.0	-9.5	27.1
COc1ccccc1NC1=C(NC(C)=O)C(=O)c2ccccc2C1=O	-1.6	0.3	-39.0	8.0	-8.7	77.9*
C(=N\c1nc2ccccc2n1CCN1CCOCC1)/c1cccs1	-16.3	-7.2	-25.7	-1.0	-7.5	3.6
Cc1ccc(/C([O-])=C(/C(=S)NCc2ccc3c(c2)OCO3)[n+]2ccc(N(C)C)cc2)c(C)c1	-9.1	2.5	-63.9	-2.0	-9.7	14.4
CC1(C)CC(=O)C(C=Nc2ccc(O)cc2)=C(O)C1	-12.8	-5.8	-11.5	0.0	-11.6	7.8
COc1ccc(NC(C)c2cc(Cl)ccc2O)cc1 (stereo unspecified)	-6.5	50.2*	-24.1	-2.0	-12.0	22.1
CC(C)(C)/C(O)=C(/C#N)c1nc2ccccc2[nH]1	-12.2	-1.5	-11.9	2.0	-11.5	12.2
CC(/C=N/NC(=O)c1cc(-c2cccn2C)n[nH]1)=C\c1ccccc1	-6.0	12.7	-23.4	x	94.7*	8.1
C=CCn1c(-c2ccco2)n[nH]c1=S	32.2*	-79.5	-29.1	-2.0	10.9	42.2
COc1cc(CN2CCN(C(=O)CC(C)C)CC2)cc(OC)c1OC	-0.4	14.1	26.9	-4.0	79.7*	12.6
O=c1ccc2cc3c([nH]c4ccc(Br)cc43)oc-2c1O	-35.9	-189.9	12.9	24.0	6.2	94.4*
O=C(Cc1ccccc1)NC(NC(=S)Nc1cc(Cl)ccc1Cl)C(Cl)(Cl)Cl (stereo unspecified)	-27.8	50.6*	-6.2	-1.0	-4.2	-7.3
Oc1ccc(/C=N/N=C(c2ccccc2)c2ccccc2)c(O)c1O	-3.2	11.4	6.4	-1.0	16.6	101.2*
Cc1[nH]c2ccccc2c1CN1CCc2ccccc2C1	-23.6	-11.3	51.1*	0.0	54.6	x
Oc1ccc(C2Nc3cccc4cccc(c34)N2)c(O)c1	-15.7	-173.7	19.1	7.0	-12.6	102.6*
SMILES	NCF1 inh	m-calpain inh	Mcl1 Bid PPI	Mcl-1 Bim block	14-3-3 Bad inh	Mcl1-Noxa inh
CC1(C)CC2(CC(c3ccccc3F)c3ccc(O)c(O)c3O2)NC(=S)N1 (stereo unspecified)	-13.7	-59.9	-96.1	-1.0	-4.6	35.2
O=C(N=Nc1c(O)[nH]c2ccc([N+](=O)[O-])cc12)c1ccccc1Cl	-2.8	1.3	-7.3	x	32.7	37.2
CCC(=O)Oc1ccc(C(=O)Nc2c[nH]c(=O)[nH]c2=O)cc1	6.4	-7.5	-39.2	-2.0	-0.7	-1.1
CCOc1c(Cl)cc(Cl)cc1CNCCNCCO	-47.4	-16.7	8.5	-2.0	72.3*	29.6
COCCNC(=O)c1c(N)n(/N=C/c2ccc(F)cc2)c2nc3ccccc3nc12	-10.7	-294.6	-7.8	x	-8.1	13.2
O=S(=O)(c1cccc2cccc(Cl)c12)N1CCCC1	-6.8	13.3	-16.2	-5.0	-2.9	3.3
O=C(COC(=O)c1cccnc1Cl)NCc1ccco1	-5.8	-64.2	-19.1	4.0	-6.3	21.0
COc1ccccc1C(=O)N1CCN(C2CCN(Cc3ccccc3)CC2)CC1	-10.1	9.5	47.9	-8.0	83.6*	31.8
CC1CCCN(C(=O)CSc2nnc(-c3ccc(S(=O)(=O)N4CCOCC4)cc3)n2C)C1 (stereo unspecified)	1.2	14.2	-2.3	0.0	84.6*[fluorescence artefact?]	0.7
COc1ccc2c(c1)c(=O)oc1cc3oc(C)c(C)c3cc12	2.9	-46.9	66.7*	-4.0	10.2	55.8*
CCc1c(C(=O)Nc2ccc(OC)cc2)[nH]c(C)c1C(C)=O	-3.4	-9.7	-13.0	-6.0	-4.8	5.3
Cn1ccnc1C(O)(c1ccccc1)c1ccccc1	8.9	17.5	-6.8	x	-2.4	-3.2
O=C(NC1CC1)c1cc2c(F)cccc2s1	-3.0	-21.0	-16.8	-1.0	-10.1	14.4
C#Cc1ccc(C(=O)Nc2cc(C(N)=O)ccc2N2CCOCC2)cc1	-14.6	-22.4	-5.6	2.0	-3.1	50.7*
COc1ccc(CCNC(=O)CCC(=O)Nc2nnc(C(C)C)s2)cc1OC	-3.4	-1.8	-16.4	-2.0	-11.1	3.5
CCN(C(=O)COC(=O)/C=C/c1c(C)nn(Cc2ccc(C)cc2)c1C)C1CCS(=O)(=O)C1 (stereo unspecified)	-6.0	-21.6	-17.9	-3.0	-25.5	13.9
C#CCOCCOCCOCCNc1nc(N2CCN(C(=O)[C@H](CCC(=O)O)n3cc(C(N)Cc4ccc(O)cc4)nn3)CC2)nc(N2CCN(C(=O)[C@H](CCC(=O)O)n3cc(C(N)CC(C)C)nn3)CC2)n1 (stereo partly specified)	2.1	-3.9	59.8*	-4.0	42.6	36.1
COC(=O)CCN(C(=O)c1cccc(OC(C)=O)c1)c1ccccn1	-38.8	8.5	52.1*	-4.0	-13.6	-0.5
CCN(CC)c1ccc(NC(=O)Cn2c(C(C)NC(=O)c3ccc(C)cc3)nc3ccccc32)cc1 (stereo unspecified)	x	26.1	89.7*	4.0	94.7*	32.4
O=S(=O)(Nc1ccc(Cl)cc1)c1ccc2c(c1)CCO2	-15.1	26.8	16.4	x	98.0*	3.4
CCc1nc2ccccc2n1CC(O)COCC1CC=CCC1 (stereo unspecified)	-10.2	-4.0	-30.6	0.0	2.1	-6.6
O=C1c2ccccc2C(=O)N1CCc1nc(-c2ccc(Cl)cc2)no1	-3.3	-10.7	-2.5	0.0	-11.8	8.5
CCOC(=O)c1cc(-c2ccccc2)sc1NC(=O)COC(=O)c1cccc(S(N)(=O)=O)c1	6.2	-60.5	-111.7	0.0	73.1*	-27.3
CCCCn1nc(NC(=O)c2cccs2)c2cc3ccccc3nc21	-12.3	3.4	15.2	2.0	39.4	19.7
CCOc1ccc(CC(=O)Nc2nccs2)cc1OCC	-8.0	9.8	-7.1	2.0	5.6	5.4
COc1cc(/C=C2\SC(c3ccccc3)=NC2=O)cc(Cl)c1O	-25.8	-22.2	-75.2	0.0	-23.8	73.3*
